Bioassay records deposited in PubChem BioAssay by several laboratories.
This is a sample that favours compounds with a hit; in the whole collection about 3% have one here.
CHT PAM = allosterically activates the human high affinity choline transporter; Q9GZV3; CHT-expressing cells, membrane potential dye, choline EC20; stronger effect = higher value; LV-AA mutant CHT in HEK293 cells; B-score at 10 µM; hit rate 0.49% among 310,000; AID 488977;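 active means initial fluorescence not abnormally high and integrated response B-score, plate-corrected, over 3 SD above library mean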
Target sequence (Q9GZV3 whole entry, looked up): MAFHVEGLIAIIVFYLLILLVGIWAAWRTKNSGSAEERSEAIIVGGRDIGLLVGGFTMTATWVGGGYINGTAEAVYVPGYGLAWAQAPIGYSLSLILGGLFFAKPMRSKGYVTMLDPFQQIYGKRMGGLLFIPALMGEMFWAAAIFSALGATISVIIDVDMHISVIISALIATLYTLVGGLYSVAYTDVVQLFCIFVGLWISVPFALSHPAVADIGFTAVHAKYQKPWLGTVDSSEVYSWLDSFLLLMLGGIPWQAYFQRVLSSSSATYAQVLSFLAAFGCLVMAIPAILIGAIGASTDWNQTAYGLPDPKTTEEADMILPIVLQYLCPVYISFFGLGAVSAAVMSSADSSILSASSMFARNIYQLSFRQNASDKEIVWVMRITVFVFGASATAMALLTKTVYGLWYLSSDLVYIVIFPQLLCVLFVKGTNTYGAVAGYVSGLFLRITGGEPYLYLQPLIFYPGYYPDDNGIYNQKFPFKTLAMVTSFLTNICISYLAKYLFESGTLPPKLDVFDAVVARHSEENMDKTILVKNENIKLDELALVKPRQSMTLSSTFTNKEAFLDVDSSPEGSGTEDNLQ
NLRP3 yeast inh = NALP3 inhibition in yeast; inhibition, % at 10 µM; AID 2825; hit rate 0.39% among 330,000; Yeast reconstituted NLRP3/ASC/caspase-1, beta-gal luminescence, 24 h;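 active means inhibition of 50% or more; inactive means inhibition below 50%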
NALP1 inh = NALP1 inhibition; hit rate 0.61% among 280,000; inhibition, % at 10 µM; S. cerevisiae NALP1/ASC/caspase-1 growth, X-gal OD620, 72 h; in the data active means inhibition mostly above about 24%, no sharp cut-off; inactive means mostly below about 32%
A1 inh = inhibitors of the anti-apoptotic protein A1, read as caspase activation | MEF A1-2A-BIM cells, Caspase-Glo 3/7 luminescence, 3 h; percent of clofoctol response, vehicle zero | caspase activation, % (no concentration beside the values) | hit rate 0.066% among 330,000;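 active means over half of replicate activation scores above 10%, or exactly half above 10 with the replicate mean above 10; inconclusive means replicate mean below 10 yet half the replicates above 10; inactive means over half of replicates below 10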
SUMO Mot1 rescue = blocks SUMOylation pathway, rescuing yeast Mot1-301 growth | S. cerevisiae Mot1-301 growth rescue, ATP luminescence, 38.5C; percent above DMSO median, 100 means doubled | growth rescue, % at 18.8 µM | hit rate 1% among 320,000 | AID 2716;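 active means every valid replicate shows activation above 250% relative to neutral control wells; inactive means the rest, any valid replicate at or below 250%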
CHT inh = inhibitors of human choline transporter CHT | hit rate 0.86% among 310,000 | AID 488975 | CHT-expressing cells, membrane potential dye, choline response; stronger effect = lower value | B-score at 10 µM;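 active means B-score over 3 SD under the library average, and starting fluorescence ratio not unusually high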;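 further: choline stimulus applied at its EC90 after an EC20 pre-addition; B-score computed on integrated fluorescence ratio after choline addition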
NALP3 yeast conf = NALP3 inhibition confirmation in yeast. inhibition, % at 10 µM. AID 435006. yeast expressing human NALP3, luminescence. hit rate 81% among 1,300. shares compounds with NLRP3 yeast inh; in the data active means inhibition above about 48%
Casp1-ASC yeast = counter-screen for NALP3 inhibitors: yeast caspase-1-ASC; inhibition, % at 10 µM; yeast expressing Caspase-1-ASC, luminescence counter screen; hit rate 66% among 1,000; AID 488784; shares compounds with NLRP3 yeast inh
NALP3 yeast rt = yeast NALP3 inhibition, confirmed on retest; hit rate 53% among 1,000; inhibition, % at 10 µM; shares compounds with NLRP3 yeast inh; yeast expressing human NALP3, luminescence read-out; AID 488794
Large screens that a line does not name were inactive (follow-up assays come after a bar, where shown). Unless noted, no stated cut-off is given here; in the data, active means inhibition above about 50%; inactive means the rest.

CSc1ccc(CN(C)Cc2nc3ccccc3c(=O)[nH]2)cc1	none (no result: NALP1 inh)
C/C(=N\NC(=S)NCc1ccccc1)c1ccc2ccccc2c1OC(F)F	NLRP3 yeast inh 56 | NALP3 yeast conf inactive
CCCCOC(=O)Nc1ccc(S(=O)(=O)Nc2cc(C)nc(C)n2)cc1	none
C[C@@]12CCC3[C@@](CCC4[C@@]3(C)CCC[C@@]4(C)C(=O)NCc3ccccc3)(CC1=O)C2 (some centres undefined)	NLRP3 yeast inh 52 (no result: CHT PAM, NALP1 inh, CHT inh) | NALP3 yeast conf 54 | Casp1-ASC yeast inactive | NALP3 yeast rt inactive
C[C@@H](C[C@@H](O)[C@H](O)C(C)(C)O)[C@@H]1CC[C@]2(C)C3=CC[C@H]4C(C)(C)C(=O)CC[C@]4(C)[C@H]3CC[C@@]12C	NLRP3 yeast inh 62, NALP1 inh 44 | NALP3 yeast conf 76
CN(C)CCCN(C(=O)c1cc(-c2cccs2)nc2ccccc12)c1nc2ccc(F)cc2s1	NLRP3 yeast inh 52 | NALP3 yeast conf 65 | Casp1-ASC yeast 50 | NALP3 yeast rt inactive
Cc1ccc(C)c(N(CC(=O)NCc2ccco2)C(=O)CCC(=O)Nc2nccs2)c1	none
Cc1cccc(C(=O)N2CCNC(=O)C2CC(=O)Nc2cccc(Cl)c2)c1 (centres undefined)	none
C/C(=N/NC(=O)c1ccc(C(C)(C)C)cc1)c1ccccn1	NLRP3 yeast inh 66 (no result: NALP1 inh) | NALP3 yeast conf 55 | Casp1-ASC yeast 83 | NALP3 yeast rt 79
O=C(c1cccs1)c1coc2ccc(O)cc12	NLRP3 yeast inh 67 | NALP3 yeast conf 86 | Casp1-ASC yeast 87 | NALP3 yeast rt 76
Cc1cc(C)c(OCCCn2ccnc2)c(C)c1	none
O=C(Nc1ccc(Cl)cc1)c1cc2c(cc1O)[nH]c1ccccc12	NLRP3 yeast inh 53 | NALP3 yeast conf 77 | Casp1-ASC yeast 72 | NALP3 yeast rt 91
COc1ccc(C)cc1-n1nnnc1SCC1CCCCO1 (centres undefined)	NLRP3 yeast inh 53 | NALP3 yeast conf inactive
O=c1c2ccccc2nc(-c2ccc([N+](=O)[O-])cc2)n1O	NLRP3 yeast inh 58 | NALP3 yeast conf 74 | Casp1-ASC yeast 51 | NALP3 yeast rt 58
COc1ccc(N=C(C)C2=C(O)c3ccccc3C2=O)cc1	NLRP3 yeast inh 50 | NALP3 yeast conf inactive | Casp1-ASC yeast 57 | NALP3 yeast rt inactive
O=C(c1ccc2c(=O)n(Cc3ccc(Cl)cc3)c(=S)[nH]c2c1)N1CCOCC1	none
CC1CCC(NS(=O)(=O)c2ccc(Cl)s2)CC1 (centres undefined)	none (no result: CHT PAM, NALP1 inh, A1 inh, SUMO Mot1 rescue, CHT inh)
N#C/C(=N\Nc1ccc(Cl)c(Cl)c1)C(=O)C1CC1	NLRP3 yeast inh 62 (no result: NALP1 inh) | NALP3 yeast conf 87
O=C1CSC(=S)N1c1cccc(O)c1	NLRP3 yeast inh 92, NALP1 inh 96 | NALP3 yeast conf 93 | Casp1-ASC yeast 99 | NALP3 yeast rt 96
CC(C)(C)NC(=O)[C@]1(C)CCC[C@@]2(C)C3CC[C@@]4(C)C[C@]3(CCC21)CC4=O (some centres undefined)	NLRP3 yeast inh 52 (no result: CHT PAM, NALP1 inh, CHT inh) | NALP3 yeast conf inactive | Casp1-ASC yeast inactive | NALP3 yeast rt inactive
COc1cc(Nc2ccc(S(N)(=O)=O)cc2)c([N+](=O)[O-])nc1[N+](=O)[O-]	none
c1ccc(-c2ccc(-c3ccccn3)s2)nc1	NLRP3 yeast inh 52 | NALP3 yeast conf 56 | Casp1-ASC yeast inactive | NALP3 yeast rt inactive
COc1ccc(C(=O)/C(=C\c2ccco2)N2C=CC=CC2=C(C#N)C#N)cc1	none
O=C(N/N=C/c1cccs1)c1cccnc1	none
CN1CCN(C(=O)c2cc(COc3c(F)cccc3F)on2)CC1c1ccccc1 (centres undefined)	NLRP3 yeast inh 84 | NALP3 yeast conf 88 | Casp1-ASC yeast 85 | NALP3 yeast rt 84
Oc1c(Cl)cc(Cl)c2cccnc12	none (no result: CHT PAM, NLRP3 yeast inh, A1 inh, SUMO Mot1 rescue, CHT inh)
CCOC(=O)c1c(NC(=O)CSc2nnc(C)o2)sc(C)c1C	NLRP3 yeast inh 52 (no result: NALP1 inh) | NALP3 yeast conf 54 | Casp1-ASC yeast inactive | NALP3 yeast rt inactive
O=C(Nc1cccc(Cl)c1)c1cnn2cccnc12	NLRP3 yeast inh 53 | NALP3 yeast conf 79 | Casp1-ASC yeast inactive | NALP3 yeast rt 56
Cc1ccn2c(Nc3ccccc3C)c(-c3ccccn3)nc2c1	none
CCc1ccc(OCC(=O)NNC(=O)c2ccc(NC(=O)C3CC3)cc2)cc1	none
O=C(Nc1ccc(N2CCCCC2)cc1)c1ccc2ccccc2n1	none
O=C1CC(NS(=O)(=O)c2ccc(F)cc2)CN1c1ccc2c(c1)OCCO2 (centres undefined)	none (no result: NALP1 inh)
O=C1/C(=C/c2ccccn2)SC(=S)N1c1ccc(O)cc1	NLRP3 yeast inh 70 (no result: NALP1 inh) | NALP3 yeast conf 75 | Casp1-ASC yeast 56 | NALP3 yeast rt inactive
COc1cc(CN2CCNC(=O)C2CC(=O)N(C)CCCN2CCOCC2)cc(OC)c1 (centres undefined)	A1 inh inconclusive
O=C1/C(=C/c2cccs2)SC(=S)N1c1cccc(O)c1	NLRP3 yeast inh 81 | NALP3 yeast conf 88 | Casp1-ASC yeast 94 | NALP3 yeast rt 88
O=C(NCCOc1ccccc1)c1ccc2c(c1)S(=O)(=O)c1cc(Cl)ccc1C2=O	none (no result: CHT PAM, NALP1 inh, CHT inh)
CC(=O)Nc1cccc(-c2cn3ccc(C)cc3n2)c1	none
CCOc1ccc(S(=O)(=O)N(C)c2ccc(OCC(=O)Nc3ccc4[nH]c(=O)[nH]c4c3)cc2)cc1	none
C=CCNC(=O)c1ccc(N(Cc2ccccc2)S(C)(=O)=O)cc1	none
CCOC(=O)Nc1ccc2c(COC(=O)C(NS(=O)(=O)c3ccc(Cl)cc3)C(C)O)cc(=O)oc2c1 (centres undefined)	none (no result: CHT PAM, NALP1 inh, CHT inh)
Cc1ccc(S(=O)(=O)N2CCN(C(=O)CC(C)n3cncn3)CC2)cc1C (centres undefined)	none
CCOC(=O)c1sc(=NC(=O)c2ccccc2)n(C)c1C	NLRP3 yeast inh 63 | NALP3 yeast conf 75
C/C(=N\NC(=O)c1cccc(Br)c1)c1ccccn1	NLRP3 yeast inh 61 | NALP3 yeast conf 84 | Casp1-ASC yeast 85 | NALP3 yeast rt 69
O=S1(=O)C=C(Sc2nc3ccccc3s2)c2ccccc21	NLRP3 yeast inh 62, A1 inh inconclusive | NALP3 yeast conf 64 | Casp1-ASC yeast 86 | NALP3 yeast rt 59
Cc1ccc(C)c(S(=O)(=O)N2CCCOC2CNC(=O)C(=O)NCc2ccc3c(c2)OCO3)c1 (centres undefined)	none
O=C(CCc1ccc(S(=O)(=O)N2CCOCC2)cc1)Nc1ccc(F)cc1[N+](=O)[O-]	none (no result: CHT PAM, NALP1 inh, CHT inh)
COc1ccc(NC(=O)Nc2ccc3c(c2)CCC3)cc1	none
CSCC[C@H](NC(=O)[C@@H]1Cc2ccccc2CN1)C(=O)Nc1ccc2c(c1)OCCO2	none
CC1(C)CC(=O)C=C(c2cccc(Cl)c2O)C1	NLRP3 yeast inh 71 (no result: CHT PAM, NALP1 inh, CHT inh) | NALP3 yeast conf 65 | Casp1-ASC yeast 75 | NALP3 yeast rt 62
